In PubChem BioAssay (NCATS):
Inconclusive results are not listed. Calls of active or inactive are those of the source. Unless noted, the call rests on the fitted dose curve; in most records, active means well fitted activation curve with a large enough effect in the main read-out, with a control signal flat (not every such curve was filed as active); inconclusive means small, poorly fitted or top-dose-only effect, or effect the other way, or a change in a side signal; inactive means flat fitted curve, though single readings scatter.

Biological target: Mitogen-activated protein kinase 10 (Mus musculus) (UniProt Q61831)
Assay: JNK3 AlphaScreen Assay (AID 530; active means well fitted curve in either direction with a large enough effect, not every such curve was filed as active;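 further: kinase came from lysate of stimulated human HepG2 cells; signal reports phosphorylation of biotinylated GST-cJun 1-79 at Ser73 with 10 µM ATP; on the % scale 0 is the no-effect control and ±100 the full control effect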)
Settings: JNK3 lysate, c-Jun phosphorylation; series mostly up to 57.1 µM; activity change, negative = inhibition: at the top concentration
Outline: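 qHTS titrations with 15 min compound pre-incubation before adding ATP (10 uM final). Read-out: AlphaScreen of Ser73-phosphorylated biotin-GST-cJun using HepG2 lysate JNK3 activated by IL-1β and TNFα.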

Row | SMILES | activity change, negative = inhibition
1 | COc1ncc2nc(-c3ccc(F)cc3)c(=O)n(C)c2n1 | -3.6% (inactive)
2 | CN1CCN(c2ncc3nc(-c4cc(F)cc(F)c4)c(=O)n(Cc4cccs4)c3n2)CC1 | 22.9% (inactive)
3 | CCNc1ncc2nc(-c3ccccc3)c(=O)n(Cc3cccs3)c2n1 | 10.8% (inactive)
4 | CNc1nc(-c2ccccc2CN(C)C)nc2ccccc12 | 3.44% (inactive)
5 | COCCNc1ncnc2ccc(-c3cccnc3)cc12 | -9.56% (inactive)
6 | COc1cccc(Cn2c(=O)c(-c3cccc(C#N)c3)nc3cnc(N4CCN(C)CC4)nc32)c1 | 13.2% (inactive)
7 | COc1cccc(Cn2c(=O)c(-c3cc(F)cc(F)c3)nc3cnc(N(C)C)nc32)c1 | 6.55% (inactive)
8 | COc1cccc(Cn2c(=O)c(-c3cc(F)cc(F)c3)nc3cnc(N4CCN(C)CC4)nc32)c1 | -1.78% (inactive)
9 | COc1cccc(Nc2ncc3nc(C)c(=O)n(Cc4cccs4)c3n2)c1 | -0.8% (inactive)
10 | CN1CCN(c2cc(-c3ccoc3)ncn2)CC1 | -2.52% (inactive)
11 | CN(C)c1ncnc2ccc(-c3ccoc3)cc12 | -17.2% (inactive)
12 | CCNc1ncc2nc(-c3cn(C)c4ccccc34)c(=O)n(Cc3cccc(OC)c3)c2n1 | 16.3% (inactive)
13 | COc1ccc(-c2nc3cnc(Oc4cccc(Cl)c4)nc3n(C3CC3)c2=O)cc1 | 13.5% (inactive)
14 | COc1ncc2nc(-c3cccs3)c(=O)n(CCc3ccccc3)c2n1 | 10.4% (inactive)

Biological target: 3',5'-cyclic-AMP phosphodiesterase 4B (Homo sapiens) (UniProt Q07343)
Sequence (Q07343 whole entry, looked up): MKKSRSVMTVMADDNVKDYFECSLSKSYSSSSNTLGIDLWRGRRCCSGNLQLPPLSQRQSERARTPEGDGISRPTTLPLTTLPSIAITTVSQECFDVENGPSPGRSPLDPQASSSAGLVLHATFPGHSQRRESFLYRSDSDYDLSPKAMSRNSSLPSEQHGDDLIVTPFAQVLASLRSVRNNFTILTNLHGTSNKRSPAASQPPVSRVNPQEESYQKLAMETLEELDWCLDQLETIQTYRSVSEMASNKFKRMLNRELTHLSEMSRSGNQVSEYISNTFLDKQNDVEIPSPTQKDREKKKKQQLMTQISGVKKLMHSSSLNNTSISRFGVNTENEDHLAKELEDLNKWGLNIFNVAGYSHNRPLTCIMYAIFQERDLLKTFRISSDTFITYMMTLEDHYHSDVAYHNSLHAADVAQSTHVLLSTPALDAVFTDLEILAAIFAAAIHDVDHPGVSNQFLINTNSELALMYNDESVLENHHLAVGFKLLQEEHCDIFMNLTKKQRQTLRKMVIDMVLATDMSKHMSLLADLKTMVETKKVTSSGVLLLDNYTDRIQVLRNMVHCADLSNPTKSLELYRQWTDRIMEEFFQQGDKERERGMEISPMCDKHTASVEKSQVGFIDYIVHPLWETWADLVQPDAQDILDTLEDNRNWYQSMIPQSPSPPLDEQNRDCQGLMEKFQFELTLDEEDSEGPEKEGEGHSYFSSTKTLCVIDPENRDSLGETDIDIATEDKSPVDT
Assay: qHTS Assay for Inhibitors of PDE-IV (AID 607); further: % of control where 0% means no effect
Settings: HEK293 ACTOne CNG channel cells, membrane potential fluorescence; series mostly up to 22.9 µM; activation (PDE inhibition): at the top concentration
Outline: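 ACTOne HEK293 cells carry a modified cAMP-gated CNG channel and express endogenous PDE4; plated 1000 cells/well, compounds up to 22.9 uM final. Membrane-potential dye fluorescence (ex 535/em 590) was read; parental cells received 10 uM forskolin + 100 uM RO 20-1724.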

Row | SMILES | activation (PDE inhibition)
15 | CN1CCN(c2ncc3ncc(=O)n(C[C@H]4CCCO4)c3n2)CC1 | -0.488% (inactive)
16 | COCCn1c(=O)c(-c2cccc(C#N)c2)nc2cnc(Oc3ccccc3)nc21 | 11.5% (inactive)
17 | CS(=O)(=O)Nc1cccc(-c2ccc3ncnc(Nc4ccccc4)c3c2)c1 | 13.4% (inactive)
18 | COc1ccc(-c2nc3cnc(N4CCN(C)CC4)nc3n(Cc3cccs3)c2=O)cc1 | 26.2% (inactive)
19 | COCCn1c(=O)cnc2cnc(Nc3cccc(OC)c3)nc21 | 6.98% (inactive)
20 | COCCn1c(=O)cnc2cnc(Nc3ccccc3)nc21 | 29.7% (inactive)
21 | CN1CCN(c2ncc3nc(-c4cc(F)cc(F)c4)c(=O)n(CCc4ccccc4)c3n2)CC1 | 6.75% (inactive)
22 | O=c1c(-c2ccc(Cl)cc2)nc2cnc(N3CCNCC3)nc2n1Cc1cccs1 | -14.6% (inactive)
23 | O=c1c(-c2ccc(F)cc2)nc2cnc(N3CCNCC3)nc2n1C1CC1 | -11.9% (inactive)
24 | COc1ccc(-n2c(=O)c(-c3ccc(Cl)cc3)nc3cnc(N4CCNCC4)nc32)cc1 | -22.5% (inactive)
25 | COCCNc1ncnc2ccc(-c3cccc(OC)c3)cc12 | 25% (inactive)
26 | O=c1c(-c2ccc(Cl)cc2)nc2cnc(N3CCOCC3)nc2n1-c1ccccc1 | 3.27% (inactive)
27 | CN(C)c1ncc2nc(-c3ccc(F)cc3)c(=O)n(Cc3ccc(F)cc3)c2n1 | -4.43% (inactive)
28 | COc1ccc(-c2nc3cnc(Oc4ccccc4)nc3n(CCC#N)c2=O)cc1 | -9.14% (inactive)
29 | Cc1nc2cncnc2n(C2CC2)c1=O | 19.4% (inactive)
30 | COc1ccc2[nH]cc(CCNc3ncnc4ccc(-c5cccnc5)cc34)c2c1 | 19.7% (inactive)
31 | Cn1c(=O)c(-c2ccc(Cl)cc2)nc2cnc(N3CCOCC3)nc21 | -1.84% (inactive)
32 | CN(C)c1ncc2nc(-c3ccccc3)c(=O)n(Cc3ccc(F)cc3)c2n1 | 15.3% (inactive)
33 | COc1ccc(Oc2ncc3nc(-c4ccc(Cl)cc4)c(=O)n(C[C@H]4CCCO4)c3n2)cc1 | -18% (inactive)
34 | COc1ncc2nc(-c3ccc(F)cc3)c(=O)n(C)c2n1 | -6.02% (inactive)
35 | CN1CCN(c2ncc3nc(-c4cc(F)cc(F)c4)c(=O)n(Cc4cccs4)c3n2)CC1 | -22.3% (inactive)
36 | CN1CCN(c2ncc3nc(-c4ccc(Cl)cc4)c(=O)n(-c4ccccc4)c3n2)CC1 | -14.3% (inactive)
37 | CN1CCN(c2ncc3nc(-c4ccc(F)cc4)c(=O)n(Cc4cccs4)c3n2)CC1 | -8.98% (inactive)
38 | COCCNc1ncnc2ccc(-c3cccnc3)cc12 | 22% (inactive)
39 | COc1cccc(Cn2c(=O)c(-c3cccc(C#N)c3)nc3cnc(N4CCN(C)CC4)nc32)c1 | 3.69% (inactive)
40 | COc1cccc(Cn2c(=O)c(-c3cc(F)cc(F)c3)nc3cnc(N(C)C)nc32)c1 | 8.69% (inactive)
41 | COc1cccc(Cn2c(=O)c(-c3cc(F)cc(F)c3)nc3cnc(N4CCN(C)CC4)nc32)c1 | 7.25% (inactive)
42 | CN1CCN(c2cc(-c3ccoc3)ncn2)CC1 | 11.5% (inactive)
43 | CCNc1ncc2nc(-c3cn(C)c4ccccc34)c(=O)n(Cc3cccc(OC)c3)c2n1 | 24.9% (inactive)
44 | COc1ccc(-c2nc3cnc(Oc4cccc(Cl)c4)nc3n(C3CC3)c2=O)cc1 | 1.82% (inactive)

Biological target: Cytochrome P450 2C9 (Homo sapiens) (UniProt P11712)
Sequence (P11712 whole entry, looked up): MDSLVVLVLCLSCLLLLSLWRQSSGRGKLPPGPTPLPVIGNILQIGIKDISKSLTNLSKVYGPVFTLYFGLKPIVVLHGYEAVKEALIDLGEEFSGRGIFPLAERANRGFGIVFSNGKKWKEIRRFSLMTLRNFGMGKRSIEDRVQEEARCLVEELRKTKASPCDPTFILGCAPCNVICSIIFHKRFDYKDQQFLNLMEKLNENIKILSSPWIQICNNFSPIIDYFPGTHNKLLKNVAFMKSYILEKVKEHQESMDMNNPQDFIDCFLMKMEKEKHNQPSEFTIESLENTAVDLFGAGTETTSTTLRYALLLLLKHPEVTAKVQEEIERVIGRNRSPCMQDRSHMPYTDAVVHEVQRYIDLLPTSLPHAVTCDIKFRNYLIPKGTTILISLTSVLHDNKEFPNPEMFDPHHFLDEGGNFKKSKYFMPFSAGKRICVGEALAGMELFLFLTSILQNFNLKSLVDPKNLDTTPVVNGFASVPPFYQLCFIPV
Assay: qHTS Assay for Inhibitors and Substrates of Cytochrome P450 2C9 (AID 883; active means well fitted inhibition curve with a large enough effect; further: nearly all actives have a fitted effect of over 60% in size; further: potency means the concentration at half of the fitted maximal effect; on activity change, negative = inhibition: on the % scale 0 is the no-effect control and ±100 the full control effect)
Settings: recombinant CYP2C9, luciferin-H luminescence, 60 min; series mostly up to 57.1 µM; activity change, negative = inhibition: at the top concentration
Outline: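 Turnover of Luciferin-H (100uM, KM) by 10nM human CYP2C9 was measured over 60 min at 37C with NADPH regeneration; inhibitors and some substrates reduce luminescence. Data normalized to sulphaphenazole 57uM.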

Row | SMILES | Potency | activity change, negative = inhibition
45 | COCCn1c(=O)c(-c2cccc(C#N)c2)nc2cnc(Oc3ccccc3)nc21 | 7.94 µM (active) | 
46 | O=c1c(-c2ccc(Cl)cc2)nc2cnc(N3CCOCC3)nc2n1-c1ccccc1 |  | 31.9% (inactive)
47 | CN(C)c1ncc2nc(-c3ccc(F)cc3)c(=O)n(Cc3ccc(F)cc3)c2n1 |  | 39.6% (inactive)
48 | Cn1c(=O)c(-c2ccc(Cl)cc2)nc2cnc(N3CCOCC3)nc21 |  | 16.4% (inactive)

Biological target: Cytochrome P450 3A4 (Homo sapiens) (UniProt P08684)
Sequence (P08684 whole entry, looked up): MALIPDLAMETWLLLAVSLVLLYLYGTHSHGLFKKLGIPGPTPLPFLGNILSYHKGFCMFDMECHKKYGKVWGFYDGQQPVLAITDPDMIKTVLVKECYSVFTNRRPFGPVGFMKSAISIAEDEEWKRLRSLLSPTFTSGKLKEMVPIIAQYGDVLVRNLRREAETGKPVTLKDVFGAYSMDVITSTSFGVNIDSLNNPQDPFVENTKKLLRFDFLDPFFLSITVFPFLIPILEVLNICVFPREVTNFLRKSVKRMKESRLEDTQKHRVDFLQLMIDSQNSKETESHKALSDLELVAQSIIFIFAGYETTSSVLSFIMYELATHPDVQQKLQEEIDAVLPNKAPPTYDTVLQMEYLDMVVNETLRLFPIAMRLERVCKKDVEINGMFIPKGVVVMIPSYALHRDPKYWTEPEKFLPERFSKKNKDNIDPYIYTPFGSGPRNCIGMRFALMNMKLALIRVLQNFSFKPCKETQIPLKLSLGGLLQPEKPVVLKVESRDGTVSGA
Assay: qHTS Assay for Inhibitors and Substrates of Cytochrome P450 3A4 (AID 884; active means well fitted inhibition curve with a large enough effect; further: nearly all actives have a fitted effect of over 50% in size; further: potency means the concentration at half of the fitted maximal effect; on activity change, negative = inhibition: on the % scale 0 is the no-effect control and ±100 the full control effect)
Settings: recombinant CYP3A4, Luciferin-PPXE luminescence; series mostly up to 57.1 µM; activity change, negative = inhibition: at the top concentration
Outline: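 Luminescent readout of luciferin produced by CYP3A4 (20 nM) dealkylation of Luciferin-PPXE, 25 uM (its KM). NADPH-driven reaction ran 60 min at RT after 10 min compound preincubation; data scaled to 57 uM ketoconazole as 100% inhibition.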

Row | SMILES | Potency | activity change, negative = inhibition
49 | FC(F)(F)c1ccccc1-c1nccc(NCc2cccs2)n1 | 2 µM (active) | 
50 | FC(F)(F)c1ccccc1-c1nc(NCc2cccs2)c2ccccc2n1 | 3.98 µM (active) | 
51 | c1ccc(CNc2ncnc3ccc(-c4cccnc4)cc23)cc1 | 1.26 µM (active) | 
52 | O=c1c(-c2ccc(Cl)cc2)nc2cnc(N3CCNCC3)nc2n1Cc1cccs1 | 5.01 µM (active) | 
53 | CN(C)c1ncc2nc(-c3ccc(F)cc3)c(=O)n(Cc3ccc(F)cc3)c2n1 |  | 11.5% (inactive)
54 | Cn1c(=O)c(-c2ccc(Cl)cc2)nc2cnc(N3CCOCC3)nc21 |  | 47% (inactive)
55 | CN1CCN(c2ncc3nc(-c4ccc(F)cc4)c(=O)n(Cc4cccs4)c3n2)CC1 |  | 32.5% (inactive)
56 | COc1cccc(Nc2ncc3nc(C)c(=O)n(Cc4cccs4)c3n2)c1 | 3.98 µM (active) | 
57 | CCNc1ncc2nc(-c3cn(C)c4ccccc34)c(=O)n(Cc3cccc(OC)c3)c2n1 | 3.98 µM (active) | 
